Results on 63 compounds are retold here after PubChem BioAssay AID624255 (Broad Institute, 2012).

Out of some 77,000 compounds screened, about 4,600 (6%) were called active. Inconclusive results (about 1%) are left out. For the sample, actives were picked, then their nearest neighbours and some compounds at random. A number with no mark means an inactive call.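 The calls were made as follows: active = mean inhibition above about 93%, with at least 55% of replicates each passing it (limit read from the data, passing the limit was not always enough); inconclusive = only one of those two conditions holds; inactive = neither condition holds.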

The assay in a line: growth inhibition of T. cruzi in host fibroblasts – cell-based, beta-gal Tulahuen parasites, NIH3T3 host, luminescence, primary screen (AID 624255). Particulars: T. cruzi beta-gal in NIH3T3, GalScreen luminescence, 90 h; at 8.34 µM; active compounds read high.
Take `COc1ccc(S(=O)(=O)N[C@@H]2CC[C@H](CC(=O)N3CCc4ccccc4C3)O[C@H]2CO)cc1`: the inhibition was 16.5%.

On to `C[C@@H]1CCCCO[C@@H](CN(C)S(=O)(=O)c2ccc(Cl)cc2)[C@H](C)CN([C@@H](C)CO)C(=O)c2cc(NC(=O)Cc3ccccc3)ccc2O1`, for which the inhibition is 98.6% (active).

`COc1ccc(NC(=O)N2C[C@H](O)COC[C@H]3O[C@@H](CC(=O)N4CCN(C)CC4)CC[C@@H]32)cc1`: the inhibition is 7.94%.

For `C[C@H](O)C#Cc1ccc([C@@H]2[C@@H](CO)N3CCCCN(C(=O)c4ccncc4)C[C@@H]23)cc1`, the inhibition is 15.2%.

As to `Cn1cnc(S(=O)(=O)N2CCCCN3[C@H](CO)[C@@H](c4ccc(-c5ccc(F)cc5)cc4)[C@@H]3C2)c1`, the inhibition was 11.8%.

As for `Cc1cccc(S(=O)(=O)N2CCCCN3[C@@H](CO)[C@H](c4ccc(-c5cccnc5)cc4)[C@@H]3C2)c1`, the inhibition is 12.6%.

`CCNC(=O)[C@@H]1[C@@H](CO)[C@@H]2Cn3c(ccc(-c4ccncc4)c3=O)[C@@H]2N1Cc1cc(F)ccc1F`: the inhibition was 80.1%.

As for `O=C(C[C@@H]1CC[C@H](NC(=O)Cc2ccccn2)[C@H](CO)O1)NCCc1ccncc1`, the inhibition is -62.5%.

Turning to `COc1ccc(C#Cc2ccc3c(c2)O[C@@H](CN(C)C(=O)Nc2cccc(OC)c2)[C@H](C)CN([C@H](C)CO)S3(=O)=O)cc1`, the inhibition was 73.3%.

As to `C[C@H](CO)N1C[C@H](C)[C@H](CN(C)CC2CC2)OCCCC[C@H](C)Oc2ccc(NC(=O)c3ccncc3)cc2C1=O`, the inhibition is 29.6%.

As for `C[C@@H]1CN([C@@H](C)CO)S(=O)(=O)c2ccc(C#CCN(C)C)cc2O[C@@H]1CN(C)CC1CC1`, the inhibition is -40.3%.

Consider `C[C@H]1CCCCO[C@@H](CN(C)Cc2ccc3c(c2)OCO3)[C@@H](C)CN([C@@H](C)CO)C(=O)c2cc(NC(=O)Nc3ccc(F)cc3)ccc2O1`, for which the inhibition is 77.3%.

As to `COc1ccccc1C#Cc1ccc([C@H]2[C@H](CO)N3CCCCN(C(=O)C4CCC4)C[C@@H]23)cc1`, the inhibition was 109% (active).

As to `C[C@H](CO)N1C[C@H](C)[C@H](CN(C)CC2CC2)OCCCC[C@H](C)Oc2ccc(NS(=O)(=O)c3cccs3)cc2C1=O`, the inhibition is 38%.

With `CCCC#Cc1cnc2c(c1)C(=O)N([C@H](C)CO)C[C@H](C)[C@H](CN(C)C(=O)c1cnccn1)O2`, the inhibition was -48.3%.

On to `CCNC(=O)Nc1ccc2c(c1)C(=O)N(C)[C@H]1CC[C@@H](CC(=O)N[C@H](C)c3ccccc3)O[C@@H]1CO2`, for which the inhibition was 13.7%.

As to `C[C@H](CO)N1C[C@H](C)[C@H](CN(C)Cc2ccncc2)Oc2cc(-c3ccncc3)ccc2S1(=O)=O`, the inhibition was 111% (active).

Turning to `CN1C(=O)c2cc(NC(=O)c3cnccn3)ccc2OC[C@@H]2O[C@H](CC(=O)NC3CCC3)CC[C@@H]21`, the inhibition is 7.25%.

As for `CO[C@@H]1CN(C)C(=O)c2cc(NS(=O)(=O)c3cn(C)cn3)ccc2OC[C@@H](C)NC[C@H]1C`, the inhibition was -12.5%.

In the case of `C[C@@H]1CN([C@@H](C)CO)C(=O)c2cc(-c3ccc(C#N)cc3)cnc2O[C@H]1CN(C)C(=O)CN(C)C`, the inhibition was 30.7%.

Turning to `Cn1cnc(CCNC(=O)C[C@H]2CC[C@H]3[C@@H](COC[C@@H](O)CN3C(=O)Nc3ccc(C(F)(F)F)cc3)O2)c1`, the inhibition is 28.4%.

As for `COc1ccc(NC(=O)Nc2ccc3c(c2)C(=O)N([C@H](C)CO)C[C@H](C)[C@@H](CN(C)C(=O)Nc2ccc(OC)cc2)OCCCC[C@H](C)O3)cc1`, the inhibition was -4.89%.

As for `C[C@@H]1CN([C@H](C)CO)C(=O)c2cc(NC(=O)Nc3cccc4ccccc34)ccc2O[C@@H](C)CCCCO[C@H]1CN(C)S(=O)(=O)c1cccs1`, the inhibition is 23.5%.

Consider `CN(C)C(=O)[C@H]1[C@H](CO)[C@H]2Cn3c(ccc(-c4ccc(F)cc4)c3=O)[C@H]2N1C(=O)c1ccccn1`, for which the inhibition is 32.7%.

Consider `C[C@@H]1CCCCO[C@H](CN(C)Cc2ccccc2)[C@@H](C)CN([C@H](C)CO)C(=O)c2cc(NS(=O)(=O)c3ccc(Cl)cc3)ccc2O1`, for which the inhibition was -26.9%.

As to `C[C@H](CO)N1C[C@H](C)[C@@H](CN(C)C(=O)Nc2ccc3c(c2)OCO3)OCCCC[C@H](C)Oc2ccc(NC(=O)Nc3ccc(F)cc3)cc2C1=O`, the inhibition was -31.4%.

Consider `COCCNC(=O)C[C@H]1CC[C@H]2[C@H](COc3ccc(NC(=O)C4CCOCC4)cc3C(=O)N2C)O1`, for which the inhibition was 17.3%.

In the case of `CN1c2ccc(-c3ccc(C#N)cc3)cc2[C@@H]2[C@@H](CCN2C(=O)C2CCCCC2)[C@H]1CO`, the inhibition was 50.3%.

Take `COCCNC[C@@H]1[C@H](c2ccccc2)[C@H](CO)N1c1nc(C)c(C)s1`: the inhibition was 100% (active).

In the case of `CN1C(=O)c2cc(NC(=O)NC3CCCC3)ccc2OC[C@@H]2O[C@@H](CC(=O)O)CC[C@H]21`, the inhibition was -32.1%.

For `C[C@H](CO)N1C[C@H](C)[C@H](CN(C)S(=O)(=O)c2ccc(F)cc2)OCCCC[C@H](C)Oc2ccc(NS(=O)(=O)c3ccc(Cl)cc3)cc2C1=O`, the inhibition is 97.6% (active).

As to `Cn1cnc(S(=O)(=O)N2C[C@@H](O)COC[C@@H]3O[C@H](CC(=O)NCc4ccc(F)cc4)CC[C@H]32)c1`, the inhibition is -30.6%.

For the compound `Cc1noc(C)c1NC(=O)N(C)C[C@H]1OCCCC[C@H](C)Oc2ccc(NC(=O)Nc3ccc4c(c3)OCO4)cc2C(=O)N([C@H](C)CO)C[C@@H]1C`, the inhibition is 17.1%.

On to `O=C(c1ccc(F)cc1)N1CCCCN2[C@H](C1)[C@@H](c1ccc(C#CC3(O)CCCC3)cc1)[C@@H]2CO`, for which the inhibition was 113% (active).

As to `C[C@H]1CN([C@@H](C)CO)C(=O)Cc2cc(NC(=O)Cc3cn(C)c4ccccc34)ccc2O[C@@H]1CN(C)Cc1ccc(C(F)(F)F)cc1`, the inhibition was 103% (active).

Consider `COC(=O)C[C@@H]1C[C@H]2c3cc(NC(=O)Nc4ccc(F)cc4)ccc3O[C@H]2[C@@H](CO)O1`, for which the inhibition is -1.42%.

For the compound `CCC(=O)Nc1ccc2c(c1)OC[C@H](C)N(Cc1ccccc1OC)C[C@@H](C)[C@@H](OC)CN(C)C2=O`, the inhibition is 32.5%.

Regarding `C[C@@H]1CCCCO[C@@H](CN(C)CC2CC2)[C@@H](C)CN([C@H](C)CO)C(=O)c2cc(NC(=O)Nc3cccc4ccccc34)ccc2O1`, the inhibition is 86.5%.

In the case of `O=C(NCC1CC1)[C@@H]1[C@@H](CO)[C@@H]2Cn3c(ccc(-c4ccncc4)c3=O)[C@H]1N2Cc1nccs1`, the inhibition is 32.5%.

Turning to `C[C@H](O)C#Cc1ccc([C@@H]2[C@H](CO)N3CCCCN(CC4CC4)C[C@@H]23)cc1`, the inhibition is 8.49%.

On to `CN1C(=O)c2cc(NC(=O)C3CC3)ccc2OC[C@@H]2O[C@@H](CC(=O)NCC3CCCCC3)CC[C@@H]21`, for which the inhibition is -7.09%.

For `C[C@@H]1CCCCO[C@H](CN(C)C)[C@H](C)CN([C@@H](C)CO)C(=O)c2cc(NC(=O)Cc3ccccc3)ccc2O1`, the inhibition is -33.2%.

Turning to `C[C@@H]1CN([C@@H](C)CO)C(=O)c2ccccc2-c2ccccc2CO[C@H]1CN(C)C(=O)Nc1ccccc1`, the inhibition was 24.6%.

For the compound `COc1ccc(NC(=O)N(C)C[C@H]2OCCCC[C@H](C)Oc3ccc(NC(=O)Nc4ccc(C(F)(F)F)cc4)cc3C(=O)N([C@@H](C)CO)C[C@@H]2C)cc1`, the inhibition is 110% (active).

On to `OC[C@@H]1Nc2ccc(-c3ccc(F)cc3)cc2[C@@H]2[C@H]1CCN2Cc1ccc(F)cc1`, for which the inhibition is 22.6%.

On to `O=S(=O)(c1ccccc1)N1CCCCN2[C@@H](CO)[C@H](c3ccc(C#Cc4cccnc4)cc3)[C@@H]2C1`, for which the inhibition is 90.8%.

For the compound `O=C(c1cnccn1)N1CC[C@@H]2[C@H](CO)Nc3ccc(-c4cccc(F)c4)cc3[C@@H]21`, the inhibition was 109% (active).

As to `COCC#Cc1ccc([C@@H]2[C@@H](CO)N3CCCCN(C(=O)NC4CCCC4)C[C@H]23)cc1`, the inhibition was 69.2%.

`O=C(Nc1ccc(-c2ccccc2)cc1)[C@@H]1[C@@H](CO)[C@@H]2Cn3c(cccc3=O)[C@H]1N2Cc1ccncc1`: the inhibition was 10.3%.

`CN(C)C(=O)[C@@H]1[C@@H](CO)[C@@H]2Cn3c(ccc(-c4ccccc4F)c3=O)[C@@H]2N1C(=O)C1CC1`: the inhibition is 30.9%.

Regarding `Cc1cccc(-c2ccc([C@H]3[C@@H](CO)N4CCCCN(Cc5cncnc5)C[C@H]34)cc2)c1`, the inhibition is 104% (active).

In the case of `C[C@@H]1CN([C@H](C)CO)C(=O)c2cc(NS(C)(=O)=O)ccc2O[C@@H](C)CCCCO[C@H]1CN(C)S(=O)(=O)c1cn(C)cn1`, the inhibition was 104% (active).

Turning to `Cc1ccc(S(=O)(=O)Nc2ccc3c(c2)CC(=O)N([C@H](C)CO)C[C@@H](C)[C@H](CN(C)S(=O)(=O)c2c(C)noc2C)O3)cc1`, the inhibition is -10.8%.

Consider `C[C@@H]1CN([C@@H](C)CO)C(=O)c2cc(C#CC(C)(C)O)cnc2O[C@@H]1CN(C)C(=O)C1CCOCC1`, for which the inhibition was -1.59%.

Consider `CC(C)NC(=O)Nc1ccc2c(c1)CC(=O)N([C@@H](C)CO)C[C@@H](C)[C@H](CN(C)CC1CC1)O2`, for which the inhibition was 14.2%.

For `C[C@@H]1CN([C@H](C)CO)C(=O)c2cc(NC(=O)Nc3ccc4c(c3)OCO4)ccc2O[C@@H](C)CCCCO[C@@H]1CN(C)Cc1ccc2c(c1)OCO2`, the inhibition is 81.6%.

Consider `OC[C@H]1[C@@H](c2ccc(C#CC3(O)CCCC3)cc2)[C@H]2CN(Cc3cncnc3)CCCCN21`, for which the inhibition is 60.8%.

Turning to `COc1ccc(-c2cn(CC[C@@H]3CC[C@@H](NS(=O)(=O)c4ccccc4C)[C@H](CO)O3)nn2)cc1`, the inhibition was -38.7%.

With `C[C@@H]1CCCCO[C@@H](CN(C)S(=O)(=O)c2ccc(F)cc2)[C@@H](C)CN([C@@H](C)CO)C(=O)c2cc(NC(=O)Nc3ccc(F)cc3)ccc2O1`, the inhibition is 55.8%.

As to `C[C@H](O)C#Cc1ccc2c(c1)O[C@H](CN(C)C(=O)C1CC1)[C@@H](C)CN([C@H](C)CO)S2(=O)=O`, the inhibition is 13.9%.

Take `CO[C@@H]1CN(C)C(=O)c2ccc(NC(=O)c3ccc(F)cc3)cc2OC[C@H](C)NC[C@@H]1C`: the inhibition is -9.72%.

As to `C[C@@H]1CN([C@H](C)CO)C(=O)c2cc(NC(=O)Nc3ccccc3)ccc2O[C@@H](C)CCCCO[C@H]1CN(C)Cc1ccc(C(F)(F)F)cc1`, the inhibition is 73.3%.

Consider `O=C(Nc1cc(Cl)cc(Cl)c1)N[C@H]1CC[C@@H](CCNS(=O)(=O)c2cccc(F)c2)O[C@H]1CO`, for which the inhibition is 117% (active).
